Assay [1] addresses Insulin receptor (Homo sapiens) (UniProt P06213). The following applies: at 10 µM.
For assay [2] the target is unchanged. The following applies: at 1 µM.
For assay [3] the target is unchanged. The conditions noted are these: at 10 µM. The source holds these as a separate data set.
Assay [4] deals with Interleukin-1 receptor-associated kinase 1 (Homo sapiens) (UniProt P51617). The conditions noted are these: at 1 µM.
For assay [5] the target is unchanged. The following applies: at 10 µM.
Assay [6] deals with T1, Interleukin-1 receptor-associated kinase 4 (Homo sapiens) (UniProt Q9NWZ3).
T1 sequence (whole entry): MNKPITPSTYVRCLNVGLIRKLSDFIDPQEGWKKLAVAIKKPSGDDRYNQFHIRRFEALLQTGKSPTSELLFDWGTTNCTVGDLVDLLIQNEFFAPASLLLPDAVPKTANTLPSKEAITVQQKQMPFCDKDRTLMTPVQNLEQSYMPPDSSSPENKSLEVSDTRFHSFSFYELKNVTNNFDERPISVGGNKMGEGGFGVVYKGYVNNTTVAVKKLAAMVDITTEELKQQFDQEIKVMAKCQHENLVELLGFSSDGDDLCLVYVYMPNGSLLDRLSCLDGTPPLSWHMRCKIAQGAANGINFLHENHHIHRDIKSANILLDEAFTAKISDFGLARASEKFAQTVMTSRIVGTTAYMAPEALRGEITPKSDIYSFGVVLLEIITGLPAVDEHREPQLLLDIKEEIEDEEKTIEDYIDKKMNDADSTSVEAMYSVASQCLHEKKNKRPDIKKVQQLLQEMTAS
The following applies: at 1 µM.

The target in assay [7] is T1, Interleukin-1 receptor-associated kinase 4 (Homo sapiens). The following applies: at 10 µM.
The target of assay [8] is Insulin receptor-related protein (Homo sapiens) (UniProt P14616). The following applies: at 1 µM.
Assay [9] has the same target. The following applies: at 10 µM.
The target of assay [10] is T2, Tyrosine-protein kinase ITK/TSK (Homo sapiens) (UniProt Q08881).
T2 sequence (whole entry): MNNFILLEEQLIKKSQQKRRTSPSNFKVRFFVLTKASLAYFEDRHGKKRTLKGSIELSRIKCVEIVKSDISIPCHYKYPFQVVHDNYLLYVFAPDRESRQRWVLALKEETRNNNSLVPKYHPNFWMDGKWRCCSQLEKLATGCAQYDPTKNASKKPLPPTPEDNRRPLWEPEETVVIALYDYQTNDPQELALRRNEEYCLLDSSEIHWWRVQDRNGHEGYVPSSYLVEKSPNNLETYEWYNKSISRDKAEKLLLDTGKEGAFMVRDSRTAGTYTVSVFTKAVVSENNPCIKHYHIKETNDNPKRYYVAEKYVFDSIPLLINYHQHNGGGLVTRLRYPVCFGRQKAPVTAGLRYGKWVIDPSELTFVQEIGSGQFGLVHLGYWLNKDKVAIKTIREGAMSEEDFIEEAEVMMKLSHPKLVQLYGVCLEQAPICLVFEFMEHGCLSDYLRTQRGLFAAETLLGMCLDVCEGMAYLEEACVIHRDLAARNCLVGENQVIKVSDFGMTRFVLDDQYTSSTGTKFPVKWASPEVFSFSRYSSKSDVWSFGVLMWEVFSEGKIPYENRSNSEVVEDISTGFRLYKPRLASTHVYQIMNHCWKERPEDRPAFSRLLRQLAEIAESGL
The following applies: at 1 µM.

Assay [11] deals with T2, Tyrosine-protein kinase ITK/TSK (Homo sapiens). The conditions noted are these: at 10 µM.
Assay [12] addresses Tyrosine-protein kinase JAK2 (Homo sapiens) (UniProt O60674). The following applies: at 1 µM.
Assay [13] has the same target. The following applies: at 10 µM.
Assay [14] addresses T3, Tyrosine-protein kinase JAK3 (Homo sapiens) (UniProt P52333).
T3 sequence (whole entry): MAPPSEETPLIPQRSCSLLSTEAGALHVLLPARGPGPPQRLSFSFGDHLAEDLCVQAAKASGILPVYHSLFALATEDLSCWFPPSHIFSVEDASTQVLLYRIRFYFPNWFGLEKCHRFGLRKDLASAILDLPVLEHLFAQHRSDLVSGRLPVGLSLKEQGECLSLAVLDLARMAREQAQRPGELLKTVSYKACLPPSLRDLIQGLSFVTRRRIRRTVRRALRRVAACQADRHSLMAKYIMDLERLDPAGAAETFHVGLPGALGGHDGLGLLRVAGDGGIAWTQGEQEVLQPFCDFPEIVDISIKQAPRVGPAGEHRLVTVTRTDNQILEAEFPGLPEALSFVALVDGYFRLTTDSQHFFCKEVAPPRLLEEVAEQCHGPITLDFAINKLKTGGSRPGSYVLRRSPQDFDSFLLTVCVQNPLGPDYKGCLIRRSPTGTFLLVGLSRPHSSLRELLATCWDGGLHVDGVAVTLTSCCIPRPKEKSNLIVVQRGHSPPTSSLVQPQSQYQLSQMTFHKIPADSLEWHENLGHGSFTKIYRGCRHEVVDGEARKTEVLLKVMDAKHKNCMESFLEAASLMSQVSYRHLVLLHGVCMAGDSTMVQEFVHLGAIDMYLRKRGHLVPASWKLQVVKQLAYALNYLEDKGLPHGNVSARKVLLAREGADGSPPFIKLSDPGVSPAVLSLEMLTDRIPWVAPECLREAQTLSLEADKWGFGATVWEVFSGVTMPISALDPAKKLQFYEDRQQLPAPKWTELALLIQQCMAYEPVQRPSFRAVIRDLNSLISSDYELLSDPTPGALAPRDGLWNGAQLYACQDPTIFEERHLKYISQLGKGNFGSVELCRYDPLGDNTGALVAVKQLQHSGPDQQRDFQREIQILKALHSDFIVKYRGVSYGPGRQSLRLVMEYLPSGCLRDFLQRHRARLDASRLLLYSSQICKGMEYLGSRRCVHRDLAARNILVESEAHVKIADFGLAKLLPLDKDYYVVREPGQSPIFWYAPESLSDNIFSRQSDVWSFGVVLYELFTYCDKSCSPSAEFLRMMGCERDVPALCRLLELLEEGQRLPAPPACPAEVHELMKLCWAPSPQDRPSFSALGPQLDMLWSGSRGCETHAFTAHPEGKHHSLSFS
The following applies: at 1 µM.

Assay [15] addresses T3, Tyrosine-protein kinase JAK3 (Homo sapiens). The following applies: at 10 µM.
Assay [16] concerns the target Mitogen-activated protein kinase 8 (Homo sapiens) (UniProt P45983). The conditions noted are these: at 1 µM.
Assay [17] has the same target. The following applies: at 10 µM.
Assay [18] addresses Mitogen-activated protein kinase 9 (Homo sapiens) (UniProt P45984). The conditions noted are these: at 1 µM.
Assay [19] shares this target. The following applies: at 10 µM.
Assay [20] has as its target Mitogen-activated protein kinase 10 (Homo sapiens) (UniProt P53779). The conditions noted are these: at 1 µM.

Tyrosine-protein kinase JAK2 (Homo sapiens), sequence (O60674 whole entry): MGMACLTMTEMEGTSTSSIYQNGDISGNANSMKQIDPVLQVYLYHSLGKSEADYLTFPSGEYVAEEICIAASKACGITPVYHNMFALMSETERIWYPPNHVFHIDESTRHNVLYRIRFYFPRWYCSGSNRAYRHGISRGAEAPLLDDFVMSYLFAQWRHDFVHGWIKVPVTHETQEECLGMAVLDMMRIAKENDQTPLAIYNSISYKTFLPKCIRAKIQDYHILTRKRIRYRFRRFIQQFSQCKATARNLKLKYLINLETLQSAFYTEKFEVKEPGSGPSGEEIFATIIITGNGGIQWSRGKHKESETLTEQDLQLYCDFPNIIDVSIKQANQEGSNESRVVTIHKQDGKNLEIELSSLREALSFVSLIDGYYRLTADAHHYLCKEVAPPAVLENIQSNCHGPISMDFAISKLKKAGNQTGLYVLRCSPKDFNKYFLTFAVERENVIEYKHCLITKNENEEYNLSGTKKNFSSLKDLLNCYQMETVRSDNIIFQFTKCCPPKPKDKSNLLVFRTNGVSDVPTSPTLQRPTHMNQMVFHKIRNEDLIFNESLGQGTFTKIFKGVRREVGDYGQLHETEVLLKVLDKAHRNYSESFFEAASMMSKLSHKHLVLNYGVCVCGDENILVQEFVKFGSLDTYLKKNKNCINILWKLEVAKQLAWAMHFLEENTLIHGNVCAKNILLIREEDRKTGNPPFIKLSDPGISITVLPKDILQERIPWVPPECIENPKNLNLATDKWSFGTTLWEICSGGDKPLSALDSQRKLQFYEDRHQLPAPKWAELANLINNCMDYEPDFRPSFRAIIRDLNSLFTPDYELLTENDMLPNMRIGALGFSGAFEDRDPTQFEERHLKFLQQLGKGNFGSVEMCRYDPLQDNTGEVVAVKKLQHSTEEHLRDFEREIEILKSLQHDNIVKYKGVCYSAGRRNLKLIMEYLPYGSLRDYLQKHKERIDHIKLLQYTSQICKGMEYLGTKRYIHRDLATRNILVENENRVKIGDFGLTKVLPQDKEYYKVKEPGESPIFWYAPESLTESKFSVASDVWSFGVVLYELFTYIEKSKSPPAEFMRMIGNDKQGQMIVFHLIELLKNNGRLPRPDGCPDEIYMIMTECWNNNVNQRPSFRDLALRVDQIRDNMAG
Interleukin-1 receptor-associated kinase 1 (Homo sapiens), sequence (P51617 whole entry, looked up): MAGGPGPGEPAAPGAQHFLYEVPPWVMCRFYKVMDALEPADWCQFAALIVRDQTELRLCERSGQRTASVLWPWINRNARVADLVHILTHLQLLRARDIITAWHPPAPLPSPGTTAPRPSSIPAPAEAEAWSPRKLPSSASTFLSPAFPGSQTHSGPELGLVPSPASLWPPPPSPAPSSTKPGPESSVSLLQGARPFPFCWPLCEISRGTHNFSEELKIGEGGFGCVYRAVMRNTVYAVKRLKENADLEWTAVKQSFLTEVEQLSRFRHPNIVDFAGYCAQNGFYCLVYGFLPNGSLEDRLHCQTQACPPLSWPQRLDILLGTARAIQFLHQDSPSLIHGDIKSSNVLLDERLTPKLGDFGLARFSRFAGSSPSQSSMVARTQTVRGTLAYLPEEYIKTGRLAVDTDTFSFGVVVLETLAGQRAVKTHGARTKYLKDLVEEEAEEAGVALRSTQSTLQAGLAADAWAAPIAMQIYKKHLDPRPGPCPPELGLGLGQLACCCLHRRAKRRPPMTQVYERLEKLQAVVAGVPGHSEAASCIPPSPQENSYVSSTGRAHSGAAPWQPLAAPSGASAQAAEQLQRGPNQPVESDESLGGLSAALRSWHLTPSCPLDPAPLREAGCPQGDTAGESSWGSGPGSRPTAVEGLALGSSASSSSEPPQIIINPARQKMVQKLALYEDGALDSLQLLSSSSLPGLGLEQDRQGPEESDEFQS
Insulin receptor (Homo sapiens), sequence (P06213 28-758 limits assumed): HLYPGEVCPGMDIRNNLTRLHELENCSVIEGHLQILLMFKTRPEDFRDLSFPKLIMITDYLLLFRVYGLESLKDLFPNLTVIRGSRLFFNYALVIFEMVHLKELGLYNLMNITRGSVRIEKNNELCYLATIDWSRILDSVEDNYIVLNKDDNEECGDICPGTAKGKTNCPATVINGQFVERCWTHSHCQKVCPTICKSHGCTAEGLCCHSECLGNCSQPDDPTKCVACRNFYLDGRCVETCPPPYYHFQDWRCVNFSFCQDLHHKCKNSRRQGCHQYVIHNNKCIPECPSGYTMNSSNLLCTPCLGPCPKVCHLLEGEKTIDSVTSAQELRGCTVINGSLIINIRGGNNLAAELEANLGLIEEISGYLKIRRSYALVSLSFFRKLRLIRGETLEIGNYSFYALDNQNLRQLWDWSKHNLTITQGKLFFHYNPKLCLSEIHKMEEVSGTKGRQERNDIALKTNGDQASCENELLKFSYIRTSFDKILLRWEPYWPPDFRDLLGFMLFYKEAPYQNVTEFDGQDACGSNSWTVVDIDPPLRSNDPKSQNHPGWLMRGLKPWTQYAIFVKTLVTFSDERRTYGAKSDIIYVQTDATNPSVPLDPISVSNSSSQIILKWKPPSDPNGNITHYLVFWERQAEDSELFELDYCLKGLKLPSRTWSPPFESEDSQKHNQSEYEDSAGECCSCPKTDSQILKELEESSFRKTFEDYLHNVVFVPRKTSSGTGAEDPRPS
Insulin receptor (Homo sapiens), sequence (P06213 763-1382 limits assumed): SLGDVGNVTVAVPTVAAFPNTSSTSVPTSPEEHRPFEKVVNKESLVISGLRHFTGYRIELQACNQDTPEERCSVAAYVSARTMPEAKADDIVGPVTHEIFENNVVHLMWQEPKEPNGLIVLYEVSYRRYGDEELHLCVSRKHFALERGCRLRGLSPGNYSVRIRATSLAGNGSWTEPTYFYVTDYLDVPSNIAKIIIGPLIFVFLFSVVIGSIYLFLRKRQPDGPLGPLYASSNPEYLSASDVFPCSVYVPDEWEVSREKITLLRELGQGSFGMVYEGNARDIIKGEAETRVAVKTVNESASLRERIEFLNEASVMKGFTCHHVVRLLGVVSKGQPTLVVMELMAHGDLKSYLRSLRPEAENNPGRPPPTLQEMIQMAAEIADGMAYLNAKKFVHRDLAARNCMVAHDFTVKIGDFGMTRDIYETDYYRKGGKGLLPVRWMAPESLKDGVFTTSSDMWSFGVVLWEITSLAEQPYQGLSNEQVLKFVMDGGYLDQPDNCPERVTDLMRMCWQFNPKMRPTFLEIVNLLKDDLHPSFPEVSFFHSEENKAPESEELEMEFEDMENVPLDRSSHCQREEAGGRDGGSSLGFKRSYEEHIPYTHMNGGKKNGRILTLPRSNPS
Mitogen-activated protein kinase 8 (Homo sapiens), sequence (P45983 whole entry): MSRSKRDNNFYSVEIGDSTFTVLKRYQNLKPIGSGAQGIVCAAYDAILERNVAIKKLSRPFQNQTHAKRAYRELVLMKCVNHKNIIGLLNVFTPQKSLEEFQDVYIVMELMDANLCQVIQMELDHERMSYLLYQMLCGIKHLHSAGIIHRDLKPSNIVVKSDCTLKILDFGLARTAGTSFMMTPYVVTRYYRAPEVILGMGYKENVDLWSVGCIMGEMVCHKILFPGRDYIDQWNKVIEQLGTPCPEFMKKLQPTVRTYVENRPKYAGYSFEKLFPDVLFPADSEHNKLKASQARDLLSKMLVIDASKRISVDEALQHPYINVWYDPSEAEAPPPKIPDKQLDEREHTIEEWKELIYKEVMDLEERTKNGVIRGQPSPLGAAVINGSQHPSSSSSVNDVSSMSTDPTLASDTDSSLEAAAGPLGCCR
Mitogen-activated protein kinase 10 (Homo sapiens), sequence (P53779 whole entry): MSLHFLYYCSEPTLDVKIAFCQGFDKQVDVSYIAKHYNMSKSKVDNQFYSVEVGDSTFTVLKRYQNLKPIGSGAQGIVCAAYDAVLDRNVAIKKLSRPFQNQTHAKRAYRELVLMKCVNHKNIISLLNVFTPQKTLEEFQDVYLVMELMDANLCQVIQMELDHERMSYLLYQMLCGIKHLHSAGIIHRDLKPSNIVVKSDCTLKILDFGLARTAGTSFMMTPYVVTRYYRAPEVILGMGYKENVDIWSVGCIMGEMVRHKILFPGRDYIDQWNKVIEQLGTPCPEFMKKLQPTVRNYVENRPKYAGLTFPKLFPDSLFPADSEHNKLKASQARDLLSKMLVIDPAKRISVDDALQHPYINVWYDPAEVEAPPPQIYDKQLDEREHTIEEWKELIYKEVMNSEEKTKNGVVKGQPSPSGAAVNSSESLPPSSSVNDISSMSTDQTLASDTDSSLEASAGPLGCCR
Mitogen-activated protein kinase 9 (Homo sapiens), sequence (P45984 whole entry, looked up): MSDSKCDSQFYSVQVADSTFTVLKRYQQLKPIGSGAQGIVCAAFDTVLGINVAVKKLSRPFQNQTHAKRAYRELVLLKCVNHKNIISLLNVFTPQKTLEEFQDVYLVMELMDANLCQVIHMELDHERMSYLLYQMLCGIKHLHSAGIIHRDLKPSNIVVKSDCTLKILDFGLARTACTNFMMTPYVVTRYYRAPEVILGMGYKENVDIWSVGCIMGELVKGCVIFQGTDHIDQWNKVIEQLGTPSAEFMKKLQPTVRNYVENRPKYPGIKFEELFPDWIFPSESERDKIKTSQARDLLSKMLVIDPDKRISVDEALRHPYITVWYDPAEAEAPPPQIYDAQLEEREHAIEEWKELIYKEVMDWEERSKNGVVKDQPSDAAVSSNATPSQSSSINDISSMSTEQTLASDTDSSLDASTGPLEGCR

On to `N#C/C(=C(\N)Sc1ccc(N)cc1)c1ccccc1C(F)(F)F`, for which the residual activity in assay [1] was found to be 102%; in assay [2], 102%; in assay [3], 92%; in [4], 91%; in [5], 112%; in [6] it was 83%. Moreover, the residual activity in assay [7] amounted to 81%; in assay [8], 105%; in assay [9], 101%; in assay [10], 100%; in [11], 96%; in [12], 99%. Besides, the residual activity was 98% in assay [13]; 101% in assay [14]; 101% in assay [15]; 95% in assay [16]; 100% in assay [17]; 93% in [18]. Moreover, the residual activity in assay [19] came out at 103%; in [20], 114%.
As for `O=C1Nc2ccccc2/C1=C1/Nc2ccccc2/C1=N\OCCC(O)CO` (configuration not stated), the residual activity is 4% in assay [1]; 10% in assay [2]; 4% in [3]; 31% in assay [4]; 23% in [5]; 16% in [6]. The residual activity came out at 0% in assay [7]; 2% in [8]; 2% in assay [9]; 24% in assay [10]; 2% in [11]; 27% in assay [12]. Further, the residual activity in [13] was determined as 29%; in assay [14] it was 13%; in [15], 1%; in [16] it was 56%; in [17], 61%; in assay [18], 43%. Also, the residual activity in assay [19] is 30%; in assay [20] it was 5%.
Turning to `COc1cc2ncnc(Nc3ccc(Oc4ccccc4)cc3)c2cc1OC`, the residual activity was 98% in [1]; 93% in [2]; 91% in [3]; 87% in [4]; 79% in [5]; 98% in assay [6]. Besides, the residual activity in assay [7] was determined as 79%; in [8], 82%; in [9], 81%; in [10], 86%; in assay [12] it was 118%; in [13], 148%. In addition, the residual activity amounted to 93% in assay [14]; 113% in assay [15]; 106% in [16]; 110% in [17]; 121% in assay [18]; 98% in assay [19]. The residual activity in [20] came to 83%.
Regarding `O=c1c2ccccc2[nH]c(=S)n1CCN1CCC(=C(c2ccc(F)cc2)c2ccc(F)cc2)CC1`, the residual activity came out at 121% in assay [1]; 105% in assay [2]; 101% in assay [3]; 83% in assay [4]; 86% in [5]; 105% in assay [6]. Further, the residual activity in assay [7] was determined as 103%; in assay [8], 120%; in [9] it was 71%; in assay [10], 109%; in [11] it was 96%; in assay [12] it was 122%. The residual activity came to 102% in assay [13]; 97% in assay [14]; 101% in [15]; 104% in assay [16]; 83% in assay [17]; 107% in assay [18]. The results for the residual activity in assay [19] and in assay [20] were 101% and 98%, respectively.
`c1ccc2c(-c3ccncc3)c[nH]c2c1`: the residual activity was 70% in assay [1]; 97% in [2]; 87% in assay [3]; 76% in assay [4]; 57% in assay [5]; 94% in [6]. Also, the residual activity in [7] amounted to 99%; in assay [9], 83%; in assay [10], 101%; in assay [11], 95%; in assay [12], 97%; in assay [13], 101%. The residual activity turned out to be 103% in assay [14]; 97% in [16]; 78% in assay [17]; 107% in assay [18]; 93% in assay [19].
As to `c1ccc(-c2n[nH]cc2-c2ccnc3ccccc23)nc1`, the residual activity in assay [1] was 84%; in assay [2], 99%; in assay [3] it was 105%; in assay [4] it was 91%; in assay [5] it was 73%; in assay [6] it was 87%. The residual activity in assay [7] is 101%; in assay [8], 132%; in assay [9] it was 79%; in assay [10], 97%; in assay [11], 104%; in [12], 94%. The residual activity amounted to 109% in assay [13], 109% in assay [18], 99% in assay [19] and 79% in [20].
For `O=C1NC(=O)c2c1c1c3ccccc3[nH]c1c1[nH]c3cc(Br)ccc3c21`, the residual activity in assay [1] was 88%; in assay [2], 103%; in assay [3], 95%; in [4], 106%; in [5], 107%; in [6] it was 92%. Also, the residual activity in [7] was determined as 76%; in assay [8] it was 97%; in assay [9] it was 84%; in assay [10] it was 102%; in [11], 97%; in assay [12], 97%. In addition, the residual activity in assay [13] was 106%; in [14], 94%; in assay [15] it was 96%; in assay [16], 110%; in [17], 98%; in [18], 110%. Further, the residual activity in assay [19] was determined as 121%; in [20] it was 77%.

The values above are taken from ChEMBL document CHEMBL2218924, “A broad activity screen in support of a chemogenomic map for kinase signalling research and drug discovery” (Biochem J, 2013).
